In PubChem BioAssay one finds composite z-score and z-score data, which are given here for 24 compounds.

The source made the active and inactive calls. Unless noted, no rule for the calls is given here.

Assay [1] concerns XIP peptide (Xip251-270) binding. The assay is described as follows: XIP fragment 251-270 binding compounds – biochemical, small-molecule microarray, fluorescence 635/667 nm, 0.1 µg/mL protein, primary screen (AID 1182). The following applies: fluorescent protein binding, 635 nm, higher = more signal, called active from +8 up or from −8 down.
For the next assay, the system named is XIP peptide (Xip251-270). The assay is described as follows: compounds binding XIP fragment 251-270 – biochemical, small-molecule microarray, fluorescence 635/667 nm, 0.5 µg/mL protein, primary screen (AID 1183). The following applies: fluorescence 635 nm, higher = more signal.
Assay [2] can be described thus: blood-stage malaria parasite viability loss – strain 3D7, DAPI fluorescence, 100 nL, primary screen (AID 1184).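 Also: parasites grown inside human red blood cells in medium with human serum.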 The note with it: P. falciparum 3D7 growth, 3 d, higher = more signal.
Assay [3] concerns the target Homeobox protein Hox-A13 (Mus musculus) (UniProt Q62424). The assay is described as follows: disruptors of Hoxa13 oligonucleotide interaction – biochemical, fluorescence polarization, labeled oligonucleotide, primary screen (AID 1185). The note with it: Hoxa13:DNA binding, 15 min, higher = more signal, called active from +8 up or from −8 down. (In fluorescence polarisation assays a small probe gives low polarisation when free and higher when bound to something large.)

A short description of assay [4]: blockers of DNA damage checkpoint Chk1 activation – imaging, HeLa, hydroxyurea, phospho-Chk1 antibody, percent positive cells, primary screen (AID 1186). The note with it: hydroxyurea-induced phospho-Chk1 immunofluorescence imaging, higher = more signal.
The nature of assay [5]: blockers of DNA damage checkpoint Chk1 activation – imaging, HeLa, hydroxyurea, phospho-Chk1 nuclear intensity, primary screen (AID 1187). The note with it: hydroxyurea-induced phospho-Chk1 immunofluorescence imaging, higher = more signal.

Chain of Homeobox protein Hox-A13 (Mus musculus) (Q62424 whole entry, looked up): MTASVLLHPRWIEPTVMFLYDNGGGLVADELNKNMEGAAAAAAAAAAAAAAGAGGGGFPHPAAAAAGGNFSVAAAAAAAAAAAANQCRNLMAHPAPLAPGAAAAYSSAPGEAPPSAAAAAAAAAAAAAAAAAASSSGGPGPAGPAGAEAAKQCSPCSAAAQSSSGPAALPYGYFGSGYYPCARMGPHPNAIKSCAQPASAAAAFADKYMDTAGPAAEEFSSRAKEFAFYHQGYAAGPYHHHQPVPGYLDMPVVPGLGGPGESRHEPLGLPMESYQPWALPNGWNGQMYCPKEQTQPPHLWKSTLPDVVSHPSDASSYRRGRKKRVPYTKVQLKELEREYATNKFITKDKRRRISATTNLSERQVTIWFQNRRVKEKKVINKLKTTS

For `CCCCCN1CC=CC23O[C@@H]4C=CCOC(=O)[C@@H]4[C@H]2C(=O)N(CCCCCCO)[C@@H]3C1=O` (some centres undefined), the figures for the composite z-score (in assay [1]; in the assay on XIP peptide (Xip251-270)) were 0.282 (inactive) and -0.325, respectively. For the same compound, the z-score in assay [2] is -0.658; in assay [3] it was -4.08 (inactive); in assay [4], -0.0533 (inactive); in assay [5], 0.0434 (inactive).

As to `COC(=O)C1=CCC(c2cccc(Cl)c2)O1` (centres undefined), the composite z-score was -0.0103 (inactive) in assay [1] and 0.45 in the assay with XIP peptide (Xip251-270). Moreover, the z-score is -0.539 in assay [2], -0.451 (inactive) in assay [3], 0.456 (inactive) in assay [4] and 0.498 (inactive) in assay [5].

Turning to `C#C[C@@H](CC)O[Si](C#Cc1ccc(Oc2ccccc2)cc1)(C(C)C)C(C)C`, the composite z-score in assay [1] is 0.0878 (inactive); with XIP peptide (Xip251-270), -0.102. Also, the z-score was -0.968 in assay [2], -0.279 (inactive) in assay [3], 0.169 (inactive) in assay [4] and -0.0725 (inactive) in assay [5].

Consider `CC(C)C[C@@H]1NC(=O)[C@H]2C[C@@H](C(=O)O)[C@@H](c3ccc(O)cc3)N2C1=O`, for which the results for the composite z-score (in assay [1]; in the assay on XIP peptide (Xip251-270)) were 0.0473 (inactive) and 0.86, respectively. In addition, the z-score in assay [2] is -0.251; in assay [3], -2.19 (inactive); in assay [4] it was -0.523 (inactive); in assay [5], -0.332 (inactive).

With `COCCOC(=O)N1C(=O)[C@@]2(c3cc(C#CCNC(N)=O)ccc31)[C@H](c1ccc(O)cc1)N1[C@H](c3ccccc3)[C@H](c3ccccc3)OC(=O)[C@H]1[C@@H]2C(=O)N1CCCCCCC1`, the composite z-score was 0.348 (inactive) in assay [1] and 0.561 in the assay with XIP peptide (Xip251-270). Besides, the z-score in assay [2] is -0.0743; in assay [3] it was -0.578 (inactive); in assay [4], 0.149 (inactive); in assay [5], 0.452 (inactive).

Turning to `COC(=O)[C@@]1(Cc2ccc(F)cc2)[C@H]2c3cc(C(=O)N(C)C)n(Cc4ccc(OC)c(OC)c4)c3C[C@H]2CN1C(=O)c1ccccc1`, the composite z-score is 0.316 (inactive) in assay [1] and 0.835 in the assay on XIP peptide (Xip251-270). Also, the z-score in assay [2] was -1.03; in assay [3], -3.65 (inactive); in assay [4], 0.427 (inactive); in assay [5] it was 0.753 (inactive).

Consider `N#Cc1ccc(NN2C(C(O)c3cc(C(F)(F)F)cc(C(F)(F)F)c3)C=CC3C(=O)N(c4ccccc4)C(=O)C32)cc1` (centres undefined), for which the composite z-score is 1.67 (inactive) in assay [1] and 0.479 with XIP peptide (Xip251-270). Moreover, the z-score in assay [2] was -0.496; in assay [3], -1.5 (inactive); in assay [4], 0.245 (inactive); in assay [5] it was -0.0521 (inactive).

Regarding `C=CCOC(=O)[C@H]1[C@@H]2C(=O)O[C@@H](c3ccccc3)[C@@H](c3ccccc3)N2[C@@H](c2ccc(OCCOC(=O)[C@H]3C[C@H]4C(=O)N5CCC[C@H]5C(=O)N4[C@H]3c3cccc(OCCO)c3)cc2)[C@]12C(=O)Nc1ccc(I)cc12`, the values for the composite z-score (in assay [1]; in the assay on XIP peptide (Xip251-270)) were 2.54 (inactive) and 0.829, respectively. Also, the z-score in assay [2] was -0.139; in assay [3], -1.27 (inactive); in assay [4], -0.576 (inactive); in assay [5], -0.305 (inactive).

For `C=C(COC)/C(=C/C[C@H](OC(=O)c1ccncc1)c1ccc(CO)o1)c1cc(C(=O)OC)ccc1OC`, the composite z-score in assay [1] was -0.222 (inactive); with XIP peptide (Xip251-270), 0.483. Besides, the z-score was 0.215 in assay [2], -5.06 (inactive) in assay [3], -0.35 (inactive) in assay [4] and -0.437 (inactive) in assay [5].

As to `COc1ccc([Si](C)(C)[C@H]2[C@H](CCO)O[C@@]3(C(=O)N(Cc4cccc(NC(=O)[C@H](C)O)c4)c4ccccc43)[C@@H]2C)cc1`, the composite z-score in assay [1] is -0.201 (inactive); in the assay with XIP peptide (Xip251-270), 0.618. For the same compound, the z-score was -2.74 in assay [2], -6.16 (inactive) in assay [3], -1.95 (inactive) in assay [4] and -0.667 (inactive) in assay [5].

With `COCCCNC(=O)[C@]1(CCC(=O)OC(C)(C)C)N=C(c2ccc(OCCCO)cc2)O[C@@H]1c1ccccc1N=[N+]=[N-]`, the figures for the composite z-score (in assay [1]; in the assay on XIP peptide (Xip251-270)) were 0.448 (inactive) and 0.764, respectively. In addition, the z-score in assay [2] is -1.75; in assay [3], -4.03 (inactive); in assay [4] it was -0.437 (inactive); in assay [5], -0.234 (inactive).

For the compound `O=C1c2ccccc2[C@@]2(Cc3ccccc3N(C3CC3)C2=O)[C@H](c2ccc(CO)cc2)N1Cc1ccccc1C(F)(F)F`, the composite z-score is -0.27 (inactive) in assay [1] and 0.926 in the assay on XIP peptide (Xip251-270). Also, the z-score in assay [2] was -1.42; in assay [3], -2 (inactive); in assay [4] it was 0.0523 (inactive); in assay [5] it was 0.145 (inactive).

`CC(C)OC(=O)C=C1C[C@@H](c2ccc(C#N)cc2)O[C@@H](c2ccc(C#N)cc2)O1`: the composite z-score in assay [1] was 1.1 (inactive); in the assay with XIP peptide (Xip251-270), 0.865. Also, the z-score in assay [2] is -0.868; in assay [3] it was -5.34 (inactive); in assay [4] it was 0.296 (inactive); in assay [5], 0.219 (inactive).

On to `COC(=O)[C@@]1(Cc2ccc(F)cc2)[C@@H]2C(=CC(=O)[C@H]2CC(=O)C(=O)N(C)C)CN1C(=O)c1ccccc1`, for which the composite z-score in assay [1] is 0.0142 (inactive); in the assay with XIP peptide (Xip251-270) it was 0.472. For the same compound, the z-score was -1.35 in assay [2], -2.5 (inactive) in assay [3], -0.0509 (inactive) in assay [4] and -0.914 (inactive) in assay [5].

As to `O=C1O[C@@H](c2ccccc2)[C@@H](c2ccccc2)N2[C@@H](c3ccc(OCCO)cc3)[C@]3(C(=O)Nc4ccc(C#CCCO)cc43)[C@@H](C(=O)N3CCCCCCC3)[C@H]12`, the values for the composite z-score (in assay [1]; in the assay with XIP peptide (Xip251-270)) were 2.93 (inactive) and 0.883, respectively. For the same compound, the z-score in assay [2] was -2.22; in assay [3] it was -12.2 (active); in assay [4], -0.148 (inactive); in assay [5] it was 0.224 (inactive).

Consider `COC(=O)[C@@]1(Cc2ccc(OC)cc2)[C@H]2c3cc(C(=O)N4CCCC4)n(Cc4cc(F)c(F)c(F)c4)c3C[C@H]2CN1C(=O)c1ccccc1`, for which the composite z-score is 0.902 (inactive) in assay [1] and 0.604 with XIP peptide (Xip251-270). Also, the z-score was -1.56 in assay [2], -2.27 (inactive) in assay [3], -0.345 (inactive) in assay [4] and -0.868 (inactive) in assay [5].

Take `CN(C)c1ccc(C(O)C2C=CC3C(=O)N(c4ccccc4)C(=O)C3N2Nc2ccccc2F)cc1` (centres undefined): the figures for the composite z-score (in assay [1]; in the assay on XIP peptide (Xip251-270)) were 0.324 (inactive) and 0.265, respectively. Moreover, the z-score in assay [2] was -0.0341; in assay [3], -5.07 (inactive); in assay [4], -0.0191 (inactive); in assay [5], -0.817 (inactive).

`Cc1ccc(F)cc1S(=O)(=O)N[C@@H]1CCN(Cc2ccc(CC(C)C)cc2)C1`: the results for the composite z-score (in assay [1]; with XIP peptide (Xip251-270)) were -0.112 (inactive) and -0.583, respectively. Also, the z-score in assay [2] was -1.66; in assay [3] it was -4.52 (inactive); in assay [4], -0.496 (inactive); in assay [5], -0.724 (inactive).

Regarding `CC(C)(C)OC(=O)CC[C@]1(C(=O)NCc2ccccc2)N=C(c2ccc(OCCCO)cc2)O[C@H]1c1ccccc1`, the figures for the composite z-score (in assay [1]; with XIP peptide (Xip251-270)) were 0.124 (inactive) and 0.846, respectively. Further, the z-score was -1.58 in assay [2], -6.62 (inactive) in assay [3], -0.179 (inactive) in assay [4] and -0.062 (inactive) in assay [5].

Turning to `Cn1cccc1C(O)C1C=CC2C(=O)NC(=O)C2N1Nc1ccccn1` (centres undefined), the composite z-score in assay [1] was -0.262 (inactive); in the assay on XIP peptide (Xip251-270), 0.916. Besides, the z-score is -0.119 in assay [2], -5.35 (inactive) in assay [3], 0.242 (inactive) in assay [4] and -0.431 (inactive) in assay [5].

With `COc1ccc([Si](C)(C)[C@H]2[C@H](CC(=O)N3CCC[C@H]3CO)O[C@@]3(C(=O)N(Cc4cccc(N5C(=O)COc6ccccc65)c4)c4ccccc43)[C@@H]2C)cc1`, the composite z-score is 0.422 (inactive) in assay [1] and 0.74 in the assay with XIP peptide (Xip251-270). For the same compound, the z-score in assay [2] was -1.56; in assay [3], -3.12 (inactive); in assay [4], 0.0942 (inactive); in assay [5], 0.728 (inactive).

With `CC1CC/C=C\[C@H]2OC34C=CCN(C(C)C)C(=O)[C@H]3N(CCCO)C(=O)[C@@H]4C2C(=O)O1` (some centres undefined), the figures for the composite z-score (in assay [1]; in the assay on XIP peptide (Xip251-270)) were 0.94 (inactive) and -0.835, respectively. Besides, the z-score is -0.0943 in assay [2], -2.96 (inactive) in assay [3], -0.471 (inactive) in assay [4] and -0.415 (inactive) in assay [5].

For the compound `[N-]=[N+]=Nc1ccccc1C[C@@]1(C(N)=O)N=C(c2ccc(OCCCO)cc2)O[C@@H]1c1ccccc1`, the composite z-score in assay [1] is 0.353 (inactive); in the assay on XIP peptide (Xip251-270), -0.649. The z-score in assay [2] was -2.14; in assay [3], -4.43 (inactive); in assay [4], -0.332 (inactive); in assay [5], -0.449 (inactive).

With `C#C[C@@H]1Oc2ccccc2S(=O)(=O)N2CCC[C@H]12`, the values for the composite z-score (in assay [1]; with XIP peptide (Xip251-270)) were -0.037 (inactive) and -0.149, respectively. Besides, the z-score was -0.0728 in assay [2], -0.61 (inactive) in assay [3], 0.723 (inactive) in assay [4] and 0.595 (inactive) in assay [5].
